Compound activity (PubChem BioAssay)
Only some compounds are listed: those with a hit (about 3.9% of all), similar ones and a draw of the others.
BoNT F protease – inhibitors of Botulinum neurotoxin F light chain protease. Multiplex microsphere protease cleavage assay, flow cytometry. inhibition, % at 10 µM. 0.22% of 360,000 active. AID 588497; in the data active = inhibition above about 35%, passing the limit was not always enough; inconclusive = no clear call, values can overlap the other calls; also: plate controls were buffer without enzyme for full effect and enzyme alone for no effect
SARS 3CLpro inh – SARS-CoV 3CLpro protease inhibition; AID 1706; P0C6X7; inhibition, % at 6 µM; 0.14% of 290,000 active; recombinant SARS-CoV 3CLpro, quenched FRET peptide cleavage; in the data active = inhibition above about 12%
BoNT-A LC inh2 – inhibitors of Botulinum neurotoxin A light chain protease | inhibition, % at 10 µM | 0.17% of 360,000 active | multiplex microsphere protease substrate cleavage, flow cytometry; also: plate controls were buffer without enzyme for full effect and enzyme alone for no effect
Anthrax LF prot – inhibitors of Bacillus anthracis lethal factor protease. inhibition, % at 10 µM. P15917. multiplex microsphere protease cleavage assay, LF. 0.12% of 360,000 active; also: plate controls were buffer without enzyme for full effect and enzyme alone for no effect
Bead autofluor – counter-screen for toxin protease inhibitors: compound fluorescence. compound autofluorescence counterscreen, microsphere flow cytometry; active compounds read high. fluorescence intensity (test concentration not listed). 3.1% of 360,000 active; in the data active = fluorescence intensity above about 16000; inconclusive = no clear call, values can overlap the other calls
CCHF vOTU inh – blocks the CCHF virus ovarian tumor domain protease; CCHFV vOTU protease, Pep-AMC fluorescence; inhibition, % at 11.5 µM; 0.55% of 370,000 active; AID 651958; in the data active = inhibition above about 30%; also: 0% = vehicle wells with enzyme and 100% = no enzyme wells
Numbers without * were called inactive; ? = inconclusive; · = no result shown; ! = a repeat was not active. Rule as the data show it, unless noted: active = inhibition above about 30%; inconclusive = no clear call, values can overlap the other calls; inactive = below that.

SMILES | BoNT F protease | SARS 3CLpro inh | BoNT-A LC inh2 | Anthrax LF prot | Bead autofluor | CCHF vOTU inh
Cn1cccc1Cc1nnc(SCC(=O)NCC2CCCO2)n1CCc1ccccc1 (stereo not given) | 2 | 3 | ? | -8 | 22577* | -4
CC(C)N(Cc1nc(-c2ccccc2)no1)C(=O)C1CCCCC1 | 0 | 4 | 0 | -5 | 23062* | 15
COCCSc1nnc(NC(=O)C2CCCCC2)s1 | -2 | 9 | -1 | -2 | 17088* | -2
COc1cc(NC(=O)C2CC(=O)NC3=C2C(=O)CCC3)cc(OC)c1 (stereo not given) | -3 | 1 | -2 | -5 | 20659* | -12
O=c1c2ccccc2nnn1CSc1nc2cc(Cl)ccc2c(=O)n1Cc1ccco1 | · | 1 | · | · | · | -2
O=C1N/C(=C/c2cccn2-c2ccc(F)cc2)C(=O)N1Cc1ccccc1 | -3 | 5 | ? | -4 | 23854* | 2
Cc1ccccc1NC(=O)CSCCO | 3 | 2 | 2 | 0 | 22229* | -2
CN(C)/C(=N\S(=O)(=O)c1ccc(Cl)cc1)c1ccc(F)cc1 | -13 | -1 | -2 | -6 | 4309 | -2
O=C(CCn1c(=O)oc2ccccc21)NCCN1CCc2ccccc2C1 | 5 | 0 | 1 | 1 | 20382* | 5
COC(=O)c1ccc(NC(=O)CN2C(=O)C3C4C=CC(C4)C3C2=O)cc1 (stereo not given) | -3 | -3 | -3 | -1 | 17210* | -1
O=C(NCC1CCCC(CNC(=O)N2CCc3ccccc32)C1)N1CCc2ccccc21 (stereo not given) | -1 | 2 | 0 | -4 | 21215* | -12
CCNc1nc(N)nc(Oc2ccc(OCCOc3ccccc3)nn2)n1 | -12 | 2 | -5 | -4 | 17908* | 12
Cc1ccccc1CN(C)C(=O)CNC(=O)c1ccc2ccccc2c1 | -5 | 1 | 0 | -3 | 3431 | -2
Cc1ccc(N2C(=O)NC(=O)C3(Cc4ccccc4N4CCN(c5ccccc5)CC43)C2=O)cc1 (stereo not given) | 9 | 2 | 6 | -10 | 19868* | 7
O=C1CSc2ccc(C(=O)N3CCCC(C(=O)N4CCCN(Cc5ccccc5)CC4)C3)cc2N1 (stereo not given) | · | · | · | · | · | 4
Cn1c(CCN2CCN(c3ccccc3)CC2)nc2cc(NC(=O)c3ccco3)ccc21 | 9 | -6 | 0 | 2 | 4514 | -2
Cc1ccccc1NC(=O)OC1CCC12CCC(c1ccccc1)CC2 (stereo not given) | · | · | · | · | · | 7
O=C(/C=N/O)Nc1ccccc1C(=O)O | 4 | -2 | 1 | -1 | 22836* | 3
c1ccc2c(c1)OCC(CNc1ncnc3sccc13)O2 (stereo not given) | -3 | 0 | 0 | 0 | 2950 | 2
O=C(Cn1nnc(-c2ccccc2NC(=O)C2CC2)n1)NC1CCCCC1 | -12 | 0 | -1 | -4 | 6780 | 8
COc1ccc(CCNC(=O)C/C(C)=N/NC(=O)c2ccc([N+](=O)[O-])cc2Cl)cc1OC | -2 | 1 | 0 | -1 | 3929 | -4
CCCCSC1=NN1c1nc(N)nc(C)c1CC | 7 | 4 | 3 | -2 | 22245* | 8
CCC(C)[C@H](N)c1nnc(SCC(=O)c2ccc(Cl)cc2)o1 (stereo not given in full) | 1 | -4 | 5 | 0 | 19418* | 7
CCOC(=O)c1ccc(P(=O)(c2ccccc2)c2ccccc2)cc1 | -18 | -5 | 0 | 2 | 3291 | -9
COCCn1c(COc2ccc(Cl)cc2)nnc1SCC(N)=O | 3 | 3 | 2 | -1 | 22516* | ·
SMILES | BoNT F protease | SARS 3CLpro inh | BoNT-A LC inh2 | Anthrax LF prot | Bead autofluor | CCHF vOTU inh
COc1ccc(-n2nc(C(=O)NCC(=O)NCc3ccco3)c3ccccc3c2=O)cc1 | -4 | 2 | 0 | -2 | 5918 | -6
O=C1C=C(NC2CC2)C2(CCCCC2)O1 | -13 | 1 | 0 | -3 | 2802 | -3
CCOc1cc(N2CCOCC2)c(OCC)cc1NC(=O)[C@H](C)NC(=O)c1ccco1 | -10 | -2 | -2 | -2 | 4281 | 16
COC(=O)Nc1ccc(=O)n(Cc2c(Cl)cccc2Cl)c1 | -7 | 0 | -1 | -2 | 23829* | -5
CCN(CC)CCCN=Cc1c(O)n(CCc2ccc(F)cc2)c(=O)[nH]c1=O | -3 | -2 | 0 | -4 | 3306 | 11
Cc1nc(NC(=O)COC(=O)C2CC2C)c(Cl)cc1Cl (stereo not given) | -7 | · | 0 | 1 | 3657 | -5
Cc1[nH]nc(N=CC2=C(O)CC(C)(C)CC2=O)c1-c1ccc(Cl)cc1 | -6 | 1 | ? | 3 | 20907*! | 13
